Laboratory results: PubChem BioAssay AID651564 (Sanford-Burnham Center for Chemical Genomics, 2012)
The list shows a part of the results. A number with no mark means an inactive call. The source made the active and inactive calls. Cut-off read from the data, not from the text of the source: active = IC50 below about 80 µM; inactive = the rest.

Assay: fluorescent counter-screen in isolated mitochondria, dose response, counter-screen for MPTP inhibitor project, biochemical, fluorescence, uHTS hits (AID 651564)
Settings: isolated mitochondria counterscreen, fluorescence read-out

| SMILES | IC50 |
| --- | --- |
| O=C(Nc1cccc(-c2cccc(Cl)c2)c1)C1CCN(C2CCC2)CC1 | 33.6 µM (active) |
| N=c1n(Cc2ccc(Cl)cc2)c2ccccc2n1CC(O)c1ccco1 (stereo not drawn) | 13.1 µM (active) |
| O=C(NC1CCN(Cc2ccccc2)CC1)c1cc(Br)c(Br)[nH]1 | > 80 µM |
| CCCC[C@@H]1CN=C(N)N1CCc1cc(C(F)(F)F)cc(C(F)(F)F)c1 | 28.5 µM (active) |
| CCCCOC(=O)CNc1nnc(SCC(=O)OCC)[nH]c1=O | > 80 µM |
| CN1CCC[C@@H]1CCO[C@](C)(c1ccccc1)c1ccc(Cl)cc1 | > 80 µM |
| CCCCc1nc(NCCN)c(C#N)c2c1CSC(C)(C)C2 | > 80 µM |
| O=C(COC(=O)c1ccccc1NC(=O)c1ccco1)Nc1ccc2c(c1)OC(F)(F)O2 | 10.7 µM (active) |
| CCNCCC(=O)N1c2ccccc2Sc2ccc(NC(=O)OCC)cc21 | > 80 µM |
| CN(C)Cc1ccccc1C1(O)c2ccccc2CSc2ccccc21 (stereo not drawn) | > 80 µM |
| Cc1cc(C)c(NC(=O)C[N+](C)(C)CC(O)COc2cccc3ccccc23)c(C)c1 (stereo not drawn) | 47.5 µM (active) |
| FC(F)(F)COc1nc(N2CCCCC2)nc(N2CCNCC2)n1 | > 80 µM |
| NC(N)=N/N=C/c1ccc(Cl)c([N+](=O)[O-])c1 | 71.5 µM (active) |
| Brc1ccc(CSc2ccc(-c3ccco3)nn2)cc1 | > 80 µM |
| Cc1ccc(-c2noc(CCC(=O)Nc3ccccc3N3CCN(C)CC3)n2)cc1 | > 80 µM |
| NC[C@H](Cc1ccccc1)NCCc1cc(C(F)(F)F)cc(C(F)(F)F)c1 | 52.7 µM (active) |
| Cc1ccc2c(c1)C1CN(C)CCC1N2S(=O)(=O)c1ccc(Oc2ccc([N+](=O)[O-])cc2)cc1 (stereo not drawn) | > 80 µM |
| COCCn1c(CN2CCC(Cc3ccccc3)CC2)nc2c1c(=O)n(C)c(=O)n2C | 5.73 µM (active) |
